From PubChem BioAssay (NCATS)
Results filed as inconclusive are left out. Activity calls are given as the source filed them. Unless noted, the call rests on the fitted dose curve; in most records, active means well fitted curve in either direction with a large enough effect (not every such curve was filed as active); inconclusive means small, poorly fitted or top-dose-only effect, or another doubt; inactive means flat fitted curve, though single readings scatter.

Assays:
[1] = AP1 Signaling Pathway (AID 357); details: ME-180 AP-1-bla reporter, EGF-induced, beta-lactamase ratio, 5 h; at 17.2 µM (top of the series) unless noted; further: on the % scale 0 is the no-effect control and ±100 the full control effect
Summary of the method: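 ME-180 cells with beta-lactamase reporter under AP-1 response element, stimulated with EC50 EGF; compounds tested in titration series, 5 h at 37 °C. CCF4 substrate added 2.5 h at room temperature; 460/530 nm emission ratio gave %activity and AC50.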

[2] = NFAT Signaling Pathway (AID 444); details: Jurkat NFAT-bla M1, carbachol, beta-lactamase ratio, 5 h; at 17.2 µM (top of the series) unless noted;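 further: carbachol stimulus at about its EC50 of 1 µM final; on the % scale 0 is the no-effect control and ±100 the full control effect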
Summary of the method: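 Read-out: CCF4 FRET ratio (460 nm/530 nm) after 1 h RT dye loading, used for %activity and AC50 from titration series. Cells: Jurkat NFAT-β-lactamase/M1 line, treated with compound plus 1 uM carbachol for 5 h, 37 °C.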

[3] = Stat Signaling Pathway (AID 446); details: ME-180 SIE beta-lactamase reporter, IL-6 stimulated, 5 h; at 17.2 µM (top of the series) unless noted;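 further: ME-180 cervical cancer cells given 40 pM IL-6 alongside compound; SIE-controlled beta-lactamase reporter measured as 460/530 nm FRET emission ratio; on the % scale 0 is the no-effect control and ±100 the full control effect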
Summary of the method: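 Reporter line: ME-180 cervical carcinoma, SIE-beta-lactamase. Treatment: compound with 40 pM IL-6, 5 hrs, 37 C, in low-serum OPTI-MEM with 10 mM HEPES pH 7.3. Detection: 460/530 nm fluorescence.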

[4] = biological target: Glucocorticoid receptor (Homo sapiens) (UniProt P04150); experiment: GR-GFP Redistribution (AID 450;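 active means compounds whose dose series gives a full or clear partial fitted curve of increased nuclear translocation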; further: potency means the concentration at half of the fitted maximal effect)
Sequence of Glucocorticoid receptor (Homo sapiens) (P04150 whole entry, looked up): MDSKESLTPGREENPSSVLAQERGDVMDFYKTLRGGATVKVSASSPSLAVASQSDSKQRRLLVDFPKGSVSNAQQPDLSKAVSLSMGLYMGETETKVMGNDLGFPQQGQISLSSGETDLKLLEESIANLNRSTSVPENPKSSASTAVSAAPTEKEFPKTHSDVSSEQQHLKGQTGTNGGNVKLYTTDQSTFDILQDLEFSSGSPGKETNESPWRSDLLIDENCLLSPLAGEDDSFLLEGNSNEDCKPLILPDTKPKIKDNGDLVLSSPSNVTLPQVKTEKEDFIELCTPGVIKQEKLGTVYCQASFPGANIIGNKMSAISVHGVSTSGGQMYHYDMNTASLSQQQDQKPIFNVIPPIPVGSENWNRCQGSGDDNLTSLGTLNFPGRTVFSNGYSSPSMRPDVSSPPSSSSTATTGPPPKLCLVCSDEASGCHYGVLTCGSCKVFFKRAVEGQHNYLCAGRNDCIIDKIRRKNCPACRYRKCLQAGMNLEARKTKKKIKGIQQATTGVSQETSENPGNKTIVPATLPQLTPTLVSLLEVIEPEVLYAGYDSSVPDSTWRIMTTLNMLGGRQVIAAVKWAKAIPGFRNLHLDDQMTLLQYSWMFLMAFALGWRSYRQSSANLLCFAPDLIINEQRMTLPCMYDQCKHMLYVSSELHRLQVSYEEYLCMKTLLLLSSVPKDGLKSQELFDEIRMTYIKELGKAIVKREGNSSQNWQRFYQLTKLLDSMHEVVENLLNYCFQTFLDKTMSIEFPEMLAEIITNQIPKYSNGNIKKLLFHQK

O=C(CN1C(=O)c2ccccc2C1=O)NCc1ccncc1
inactive: activity change, negative = inhibition [1] -3.15% | activity change, negative = inhibition [2] -0.713% | activity, negative = inhibition [3] 5.8% | Potency [4] > 20.6 µM

COCc1[nH]nc2c1C(c1ccccc1OC)C(C#N)=C(N)O2 (stereo not given)
inactive: activity change, negative = inhibition [1] -14.7% | activity change, negative = inhibition [2] -26.9% | activity, negative = inhibition [3] -17.1% | Potency [4] > 20.6 µM

CCCCn1c(=O)n(C)c(=O)c2c3c(sc21)COC(C)(C)C3
inactive: activity change, negative = inhibition [1] -4.87% | activity change, negative = inhibition [2] 5.64% | activity, negative = inhibition [3] -7.31% | Potency [4] > 20.6 µM

CCC(=O)O[C@@H]1CC(=O)O[C@H](C)CC=CC=C[C@@H](O)[C@H](C)C[C@H](CC=O)[C@H](O[C@H]2O[C@H](C)[C@@H](O[C@H]3C[C@@](C)(O)[C@@H](OC(=O)CC)[C@H](C)O3)[C@H](N(C)C)[C@H]2O)[C@H]1OC
inactive: activity change, negative = inhibition [1] 1.11% | activity change, negative = inhibition [2] 8.88% | activity, negative = inhibition [3] -1.1% | Potency [4] > 20.6 µM

Cc1cc2c(C)nc(Cc3ccccc3)nc2o1
inactive: activity change, negative = inhibition [1] -3.87% | activity change, negative = inhibition [2] -3.38% | activity, negative = inhibition [3] 5.35% | Potency [4] > 20.6 µM

Cc1nnc(N2CCCCC2)c2ccccc12
inactive: activity change, negative = inhibition [1] -1.88% | activity change, negative = inhibition [2] 13.3% | activity, negative = inhibition [3] -8.53% | Potency [4] > 20.6 µM

CCCCNc1nc2c(c(=O)n(C)c(=O)n2C)n1Cc1cccc(OC)c1
inactive: activity change, negative = inhibition [1] -11.7% | activity change, negative = inhibition [2] 2.13% | activity, negative = inhibition [3] -17% | Potency [4] > 20.6 µM

c1ccc(-c2nn3c(C4CCCCC4)nnc3s2)cc1
inactive: activity change, negative = inhibition [1] -19.5% | activity change, negative = inhibition [2] -5.79% | activity, negative = inhibition [3] 18.2% | Potency [4] > 20.6 µM

CCOC(=O)CC1=C(C(=O)OCC)C(c2cc(OC)c(OC)cc2OC)C(C#N)=C(N)O1 (stereo not given)
inactive: activity change, negative = inhibition [1] 0.567% | activity change, negative = inhibition [2] -1.8% | activity, negative = inhibition [3] 10.5% | Potency [4] > 20.6 µM

COc1cc(-n2c3nc4ccccc4nc3c3c(=O)n(Cc4ccco4)cnc32)cc(OC)c1OC
inactive: activity change, negative = inhibition [1] -7.36% | activity change, negative = inhibition [2] -5.5% | activity, negative = inhibition [3] 3.4% | Potency [4] > 20.6 µM

CCC(=O)Nc1nc2ccccc2n1CCN(C)C
inactive: activity change, negative = inhibition [1] 3.29% | activity change, negative = inhibition [2] -7.56% | activity, negative = inhibition [3] 10.7% | Potency [4] > 20.6 µM

N/C(CCN1CCCCC1)=N/O
inactive: activity change, negative = inhibition [1] 8.61% | activity change, negative = inhibition [2] -6.23% | activity, negative = inhibition [3] 2.5% | Potency [4] > 20.6 µM

COc1ccc(-c2c3c([nH]c(=S)c2C#N)CCC3)cc1
inactive: activity change, negative = inhibition [1] 22.9% | activity change, negative = inhibition [2] -5.23% | activity, negative = inhibition [3] -7.04% | Potency [4] > 20.6 µM

Cc1cc(=O)oc(C)c1C(=O)N[C@@H]1CCCCNC1=O
inactive: activity change, negative = inhibition [1] 9.85% | activity change, negative = inhibition [2] 9.68% | activity, negative = inhibition [3] 9.42% | Potency [4] > 20.6 µM

CCOc1ccccc1N1CCN(c2nc3ccccc3nc2C(C#N)C(=O)OC)CC1 (stereo not given)
active: activity change, negative = inhibition [2] -106%
inactive: activity change, negative = inhibition [1] -24.3% | activity, negative = inhibition [3] -16.5% | Potency [4] > 20.6 µM

Cc1cc(C)nc(NC2=NCC(=O)N2c2ccccc2)n1
inactive: activity change, negative = inhibition [1] 13.1% | activity change, negative = inhibition [2] -8.71% | activity, negative = inhibition [3] 9% | Potency [4] > 20.6 µM

O=C(c1ccc(-n2cnnn2)cc1)N1CCOCC1
inactive: activity change, negative = inhibition [1] 10.3% | activity change, negative = inhibition [2] -0.0644% | activity, negative = inhibition [3] 12.1% | Potency [4] > 20.6 µM

O=CNC(=O)c1ccccc1C(=O)O
inactive: activity change, negative = inhibition [1] -3.37% | activity change, negative = inhibition [2] 3.48% | activity, negative = inhibition [3] 20.3% | Potency [4] > 20.6 µM

Cc1cc(C)n(CC2CC(=O)N(c3ccc(Cl)c(Cl)c3)C2=O)n1 (stereo not given)
inactive: activity change, negative = inhibition [1] -14.3% | activity change, negative = inhibition [2] -11.5% | activity, negative = inhibition [3] 0.577% | Potency [4] > 20.6 µM

O=C(NCc1ccccc1)C1C(=O)N(Cc2ccccc2)C(=O)C1C1(O)CCCC1 (stereo not given)
inactive: activity change, negative = inhibition [1] -16.6% | activity change, negative = inhibition [2] 23.6% | activity, negative = inhibition [3] -6.02% | Potency [4] > 20.6 µM

O=P(O)(c1ccccc1)c1ccccc1O
inactive: activity change, negative = inhibition [1] 6.62% | activity change, negative = inhibition [2] 7.27% | activity, negative = inhibition [3] 8.28% | Potency [4] > 20.6 µM

Cc1c(/C(O)=C2/C(=O)C(=O)N(CCCN3CCOCC3)C2c2ccncc2)cnn1-c1ccccc1 (stereo not given)
inactive: activity change, negative = inhibition [1] 5.29% | activity change, negative = inhibition [2] -3.84% | activity, negative = inhibition [3] 5.14% | Potency [4] > 20.6 µM

CCOC(=O)C1CCN(C(C)=C2C(=O)c3ccccc3C2=O)CC1
inactive: activity change, negative = inhibition [1] 2.67% | activity change, negative = inhibition [2] 4.7% | activity, negative = inhibition [3] 1.52% | Potency [4]

NC(=O)C1CCN(CCC(=O)Nc2ccc(Br)cc2)CC1
inactive: activity change, negative = inhibition [1] 11.3% | activity change, negative = inhibition [2] -28.6% | activity, negative = inhibition [3] 5.95% | Potency [4] > 20.6 µM

CNC(=O)CCn1nc(-c2ccccc2)c2ccccc2c1=O
inactive: activity change, negative = inhibition [1] 5.34% | activity change, negative = inhibition [2] -2.43% | activity, negative = inhibition [3] 1.15% | Potency [4] > 20.6 µM
